Assay results from PubChem BioAssay AID488905 (Broad Institute, 2010).
Results with a measured potency or affinity are listed apart. Records with an inconclusive call do not appear. Calls of active or inactive are those of the source.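 How the source made its calls: active means growth inhibition lowering dye signal, with fitted half-maximal dose at most ten times the top valid dose; inconclusive means flat curve inhibiting 30 to 70 percent, or unreliable fit; inactive means the rest, including effects in the opposite direction.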

Experiment: growth inhibition of azole-resistant C. albicans, dose response, CaCi-8 strain, Alamar Blue, dry powder, set 3 (AID 488905)
Conditions: C. albicans CaCi-8 + fluconazole, 48 h; series mostly up to 26 µM
For `COCCC(=O)N1CCN(c2ccccn2)CC1`, the outcome was “inactive”.
With `O=C(c1ccccc1)N1CCN(c2ccccn2)CC1` the outcome was “inactive”.
In the case of `O=C(c1ccc(Cl)cc1)N1CCN(c2cccc(C(F)(F)F)n2)CC1`, the outcome is reported as “inactive”.
With `O=C(c1ccc(Cl)cc1)N1CCN(c2cnccn2)CC1` the outcome was “inactive”.
With `Cc1cccc(N2CCN(C(=O)c3ccc(Cl)cc3)CC2)n1` the outcome was “inactive”.
In the case of `COc1cccnc1N1CCN(C(=O)c2ccc(Cl)cc2)CC1`, the outcome is reported as “inactive”.
With `Cn1ccnc1N1CCN(C(=O)c2ccc(Cl)cc2)CC1` the outcome was “inactive”.
